# Screens deposited in PubChem by National Center for Advancing Translational Sciences (NCATS).
# Most compounds without a hit are left out; they make up all but 21% or so of the library.
# HCV inhibitor: inhibitors of hepatitis C virus infection; Huh7.5.1 HCVcc-Cre infection, luciferase reporter, 44 h; Potency, µM (titrated, usually from 41.8 µM), for inactives: at the highest dose activity change, negative = inhibition, actives largely listed as inhibitors; hit rate 3.4% among 340,000; AID 651820; also: potency is read from the fitted curve at half-maximal effect; % is scaled to controls: 0 for no effect and ±100 for the full control effect
#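 Infectious HCV cell culture screen: compound-treated cells (1,000/well, pre-plated 4 h) are infected with HCVcc-Cre at roughly 0.5 moi and grown 44 h. Infection is quantified by luciferase signal after 15 min substrate incubation at room temperature.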
# HCMV inh: blocks human cytomegalovirus replication; HFF cells, HCMV-luciferase reporter, 72 h; active compounds read low; activity change, negative = inhibition, % at 57.5 µM; hit rate 4.5% among 410,000; AID 1259415; in the data active = activity change below about -60%; inconclusive = no clear call, values can overlap the other calls; inactive = above about -39%; also: % is scaled to controls: 0 for no effect and ±100 for the full control effect
#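 Luciferase read-out from HCMV-luciferase-infected HFFs (MOI 1 PFU/cell) 72 h post infection at 37C; compounds added after 16 h cell attachment; activity normalized between buffer-only basal and Salinomycin (10uM) inhibitor controls.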
# Pf growth 48h: P. falciparum growth inhibition at 48 hours (one generation). hit rate 5.9% among 310,000. P. falciparum luciferase growth in erythrocytes, 48 h. Potency, µM (series often up to 28.7 µM), for inactives: top-dose activity change, negative = inhibition, usual class: inhibitors. AID 504832; also: potency is read from the fitted curve at half-maximal effect; % is scaled to controls: 0 for no effect and ±100 for the full control effect
#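 A one-generation exposure of luciferase-tagged malaria parasites in RPMI 1640/Albumax erythrocyte culture, 37 C and 5% CO2. Inhibition is inferred from decreased luminescence after adding detection reagent.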
# Shiga inhibitor: Shiga toxin inhibition; Vero cells, Shiga toxin protein synthesis inhibition reporter; inhibition, % at 38.7 µM; hit rate 9.2% among 290,000; in the data active = inhibition mostly above about 28%, no sharp cut-off; inactive = mostly below about 43%; also: 0% is about no effect
# Cycloheximide cs: counter-screen hit for Shiga toxin inhibitors, cycloheximide; cell reporter, cycloheximide protein synthesis inhibition counterscreen; hit rate 12% among 300,000; max response, %; in the data active = max response mostly above about 13%, no sharp cut-off; inactive = mostly below about 14%; also: read at 38.3 µM for the half of the compounds with a filed dose; 0% is about no effect
# Pf growth 96h: P. falciparum growth inhibition at 96 hour, primary screen for plastid delayed-death inhibitors; P. falciparum luciferase reporter growth, 96 h; AID 504834; hit rate 6.9% among 320,000; Potency, µM (top dose mostly 28.7 µM), without a hit: at the top dose activity change, negative = inhibition, hits mostly inhibitors; also: potency is read from the fitted curve at half-maximal effect; % is scaled to controls: 0 for no effect and ±100 for the full control effect
#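 Luminescence readout: decreased luciferase signal marks inhibited growth of reporter-expressing P. falciparum in infected red cells (2% hematocrit, 0.05% parasitemia final), exposed to compound two generations (96 h, 37 C, 5% CO2).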
# Numbers without * were called inactive; i = inactive; ? = inconclusive; · = no result given. Unless noted, calls follow the shape of the dose curve; as a rule, active = well fitted inhibition curve with a large enough effect; inconclusive = small, poorly fitted or top-dose-only effect, or another doubt; inactive = no such curve, though single readings can be large or run the other way.
SMILES,HCV inhibitor,HCMV inh,Pf growth 48h,Shiga inhibitor,Cycloheximide cs,Pf growth 96h
Cc1ccc(C(=O)N2CC(C)SC2=Nc2cccc(S(=O)(=O)N(C)C)c2)cc1 (stereo unspecified),-12%,-30,-20%,-11,-6,?
CCCCNC(=O)c1nn2cc(Br)cnc2c1Br,-7%,-14,30%,22,23*,?
CC(C)CC(NC(N)=O)C(=O)Nc1ccc2c(c1)OCO2 (stereo unspecified),7%,22,-8%,49,30*,?
Cc1ccc(NC(=O)CSc2nc(=O)n(CCCN3CCOCC3)c3c2CCCC3)c(C)c1,16%,-24,?,·,·,?
Cc1ccc2c(Cl)cc(Cl)c(OCC(=O)NC(=O)NCc3ccco3)c2n1,?,0,2.3µM*,10,-3,?
CN(CCO)c1ccc(-c2n[nH]c(=O)c3ccccc23)cc1[N+](=O)[O-],-12%,64,?,-5,-2,28%
Nc1nonc1-n1nnc(C(=O)N/N=C/c2ccc(Cl)cc2Cl)c1CN1CCOCC1,?,-16,58%,18,-2,-5%
CCOc1ccc(NC(=O)CN2C(=O)C3(SCC(=O)N3c3ccc(F)cc3)c3ccccc32)cc1 (stereo unspecified),·,-25,·,·,·,·
COc1ccccc1C(O)(c1ccccc1)c1ccccc1OC,-23%,12,·,·,·,·
c1ccc2c(c1)[nH]c1c(C3=NCCC3)nccc12,·,-1,·,·,·,·
O=C(CSCc1ccco1)N1CCc2ccccc21,1%,·,123%,105*,40*,?
COc1ccc(-c2csc(NC(=O)CC(C)C)n2)cc1,-26%,-3,93%,84*,48*,-24%
Cc1ccccc1-c1nc2c(c(SCc3cccc(Cl)c3)n1)Cc1c(CO)cnc(C)c1O2,·,11,·,·,·,·
O=C(Nc1sc2c(c1C(=O)O)CCC2)c1ccccc1Cl,22%,-9,?,·,8,2%
Cc1cc(C)c(C)c(OCCCOc2cccc3cccnc23)c1,?,-18,-20%,24,6,?
COc1cccc(NC(=O)C(OC(=O)c2cnc(C)cn2)c2ccccc2)c1 (stereo unspecified),-3%,-6,?,·,·,5%
Cc1ccc(NC(=O)CCn2nc(C)c(S(=O)(=O)N3CCCCC3)c2C)cc1Cl,·,97,·,·,·,·
COc1ccc(C(C(O)C(=O)c2c[nH]c3ccccc23)N2CCN(c3ccc(OC)cc3)CC2)cc1 (stereo unspecified),?,46,13µM*,10,7,·
CCc1ccc(-c2cc(N)n(-c3ccccc3)n2)cc1,1%,4,388%,154*,33*,425%
Cc1cccc(NC(=O)CCc2c(C)nn(-c3ccc(N4CCOCC4)nn3)c2C)c1,-3%,28,42%,40*,23*,?
CC(C)(C)c1ccc(NC(=O)CC2(C(F)(F)F)OCCO2)cc1,-6%,45,·,33,32*,-11%
Oc1csc(Cc2nc(-c3ccc(Br)cc3)cs2)n1,?,60,184%,130*,38*,5%
O=C(Nc1nc(-c2ccccn2)cs1)c1ccc([N+](=O)[O-])o1,8.9µM*,45,2.9µM*,10,16,2.3µM*
COc1ccc2c3c(n(C)c2c1)[C@@H](CO)N(Cc1cc(F)ccc1F)CC31CN(C(C)=O)C1,·,-36,·,·,·,·
O=C(COC(=O)C1CC1)NCCc1ccccc1,27%,-18,·,·,·,·
CC1C(=O)NN=C1C(=O)N/N=C/c1cccs1 (stereo unspecified),2%,15,87%,86*,19*,26%
COc1ccc(N(C)S(=O)(=O)c2ccc3c(c2)CCN3C(=O)C2CC2)c(OC)c1,?,-12,-6%,-12,-4,4.1µM*
